Measurements as given in PubChem BioAssay AID504397 (Broad Institute, 2011).
Results with a measured potency or affinity are listed apart. Calls of active or inactive are those of the source. No rule for the calls is given here.

Experiment: toxicity toward cultured mammalian cells – cell-based, plate reader, cherry-pick samples, cytotoxicity control, dose response (AID 504397)
Conditions: plate reader viability; series mostly up to 35 µM

Structure (SMILES): Nc1nonc1-n1nnc(C(=O)N/N=C/c2ccoc2)c1CSc1ccccc1
- outcome: inactive

Structure (SMILES): CS(=O)(=O)Nc1ccccc1C(=O)NC1CC2CCC1C2 (configuration not stated)
- outcome: inactive

Structure (SMILES): Cc1csc2nc(=O)c3ccccc3n12
- outcome: inactive

Structure (SMILES): CCn1nnnc1SCC(=O)Nc1nc(C)c(C)s1
- outcome: inactive

Structure (SMILES): CCCCNC(=S)N=Nc1c(O)n(Cc2ccccc2)c2ccccc12
- outcome: inactive

Structure (SMILES): CN(C)S(=O)(=O)c1ccc(NC(=O)/C=C/c2ccccc2Cl)cc1
- outcome: inactive

Structure (SMILES): CC(/C=N\NC(=O)CN1CCN(S(=O)(=O)c2ccc(C)cc2)CC1)=C\c1ccccc1
- outcome: inactive

Structure (SMILES): Cc1ccc2nc(N(CCN(C)C)C(=O)c3ccc4ccccc4c3)sc2c1
- outcome: inactive

Structure (SMILES): COc1ccc(CN2CCN(C(c3ccc(F)cc3)c3ccc(F)cc3)CC2)c(OC)c1OC
- outcome: inactive

Structure (SMILES): COc1ccc(C2Nc3ccccc3C(=O)N2Cc2ccccc2)cc1COc1ccccn1 (configuration not stated)
- outcome: inactive

Structure (SMILES): O=C(COC(=O)c1ccccc1Cc1ccccc1)NC1CCS(=O)(=O)C1 (configuration not stated)
- outcome: inactive

Structure (SMILES): Cc1ccc(NC(=O)CCc2ccc(S(=O)(=O)NC3CCCCC3)cc2)cc1
- outcome: inactive

Structure (SMILES): N/C(Cc1ccc([N+](=O)[O-])cc1)=N\OC(=O)c1ccc2ccccc2c1
- outcome: inactive

Structure (SMILES): CC(C)c1c(C(=O)N/N=C/c2c[nH]c3ccccc23)nnn1-c1nonc1N
- outcome: inactive

Structure (SMILES): O=[N+]([O-])c1ccc(-c2cnc(SC(c3ccccc3)c3ccccc3)[nH]2)cc1
- outcome: inactive

Structure (SMILES): CC(C)c1c(C(=O)N/N=C/c2cccc3ccccc23)nnn1-c1nonc1N
- outcome: inactive

Structure (SMILES): NC(=NCCCCCCN=C(N)/N=C(\N)Nc1ccc(Cl)cc1)/N=C(\N)Nc1ccc(Cl)cc1
- outcome: inactive
